Molecules are shown by their SMILES. Activity calls are given as the source filed them. How the source made its calls: active means hit-call score of the fitted dose curve at least 0.9, where 1 is the maximum; inactive means score below 0.9.

The values that follow come from PubChem BioAssay (EPA / NIEHS).

The experiment in a line: ATG_TGFb_CIS: Attagene CIS-FACTORIAL HepG2 Assay for human Transforming Growth Factor (TGF) (AID 2282967). The following applies: HepG2 Attagene CIS TGFb reporter, mRNA transcription; actives raise or lower the signal. The procedure: ATG_CIS is a cell-based, multiplexed-readout assay that uses HepG2, a human liver cell line, with measurements taken at 24 hours after chemical dosing in a 24-well plate.ATG_TGFb_CIS is one of 52 assay component(s) measured or calculated from the ATG_CIS assay. It is designed to make measurements of mRNA induction, a form of inducible reporter, as detected with fluorescence intensity signals by Reverse transcription polymerase chain reaction (RT-PCR) and Capillary electrophoresis technology.Data from the assay component ATG_TGFb_CIS was analyzed into 1 assay endpoint. This assay endpoint, ATG_TGFb_CIS, was analyzed with bidirectional fitting relative to DMSO as the negative control and baseline of activity. Using a type of inducible reporter, measures of mRNA for gain or loss-of-signal activity can be used to understand the reporter gene at the transcription factor-level as they relate to the gene TGFB1. Furthermore, this assay endpoint can be referred to as a primary readout, because this assay has produced multiple assay endpoints where this one serves a reporter gene function. To generalize the intended target to other relatable targets, this assay endpoint is annotated to the growth factor intended target family, where the subfamily is transforming growth factor beta.
Human liver HepG2 cells are transiently transfected with multiple reporter transcription units (MRTUs) in 6-well plates using FuGene 6 reagent (Roche; 3 ml FuGene/1 mg DNA). The MRTU constructs are regulated by a cis-regulating element (promoter). […] A major difference between the CIS and TRANS system is that in CIS activities of endogenous TFs are measured, whereas the TRANS assay evaluates changes in activities of exogenous, chimeric NR-Gal4 proteins. […] At the end of 24 hour incubation, total RNA was isolated using TriZol reagent (Invitrogen). The isolated RNA is then reverse-transcribed using oligo(dT) primer and Mo-MLV reverse transcriptase (Invitrogen) with DNAse I (Ambion) treatment for 30 min. The one-tenth of the produced cDNA was amplified by PCR using Taq DNA polymerase (Invitrogen) and two reporter sequence-specific primers. The PCR products were fluorescently labeled by primer extension with 6-arboxyfluorescein (6-FAM) 5'-labeled reporter sequence-specific primer (2 min at 95 C, 20 s at 68 C and 10 min at 72 C) and these products were digested with 5U of HpaI (New England Biolabs) for 2h at 37 C. The fragments were purified using Qiaquick PCR columns (Qiagen), analyzed on an ABI 3130xL genetic analyzer (Applied Biosystems) with peak positions identified by using a set of X-rhodamine (ROX)-labeled MapMarker1000 molecular weight standards (BioVentures). The raw capillary electrophoresis data was processed using Attagraph software (Attagene).
For `Nc1ccc(F)c([N+](=O)[O-])c1`, the molecule was called inactive.
Still for that read-out and setting: with `O=P(c1ccccc1)(c1ccccc1)c1ccccc1` the entry was “inactive”.
Take `CCCCC(CC)COC(=O)/C=C\C(=O)OCC(CC)CCCC` (stereo not given): the result was inactive.
On the same count and under the same terms, as for `C=C(C)C(=O)NCCCN(C)C`, the entry is “inactive”; as for `C=C(C)C(=O)Nc1ccc(Cl)c(Cl)c1`, “inactive”.
Take `CSc1nc(NC2CC2)nc(NC(C)(C)C)n1`: the call was inactive.
The same measure, in the same setting: with `CCCC[n+]1ccccc1` the entry was “inactive”; with `CCCCCC(CO)CCC` (stereo not given), “inactive”; with `CC1(C)OC[C@@H]2O[C@@]3(C(=O)O)OC(C)(C)O[C@H]3[C@@H]2O1`, “inactive”.
As to `CCOC(=S)SSC(=S)OCC`, the molecule was classed as inactive.
For the molecule `Cc1c(Cl)c(=O)oc2cc(O)ccc12`, the result was inactive.
Regarding `C=CC(=O)OCCOCCOCC`, the molecule was classed as inactive.
With `OC1C(O)C(O)C(O)C(O)C1O` (stereo not given), the call was inactive.
Same read-out and setting: as for `CC(C)=CCCC(C)CC=O` (stereo not given), the entry is “inactive”.
For the molecule `Cc1ccc(C(=O)O)o1`, the molecule was classed as inactive.
On the same count and under the same terms, as for `S=C(S)NCCNC(=S)S`, the entry is “inactive”; as for `CC(=O)[C@H]1CC[C@H]2[C@@H]3CC=C4C[C@@H](O)CC[C@]4(C)[C@H]3CC[C@]12C`, “inactive”.
The same measure, in the same setting: as for `Cc1ccc(O)c(C(C)(C)C)c1`, the entry is “inactive”; as for `CCC(=O)/C=C/C1C(C)=CCCC1(C)C` (stereo not given), “inactive”; as for `OCCN1CCNCC1`, “inactive”.
As for `CC(C)=CCC[C@](C)(O)[C@@H]1CC=C(C)CC1`, the molecule was called inactive.
The same measure, in the same setting: with `Cc1ccc(S)cc1` the entry was “inactive”; with `CCCCCCCCCCN`, “inactive”; with `NC(=O)Nc1ccc(Cl)cc1`, “inactive”.
Same read-out and setting: with `CN(C)CCCN` the entry was “inactive”.
On the same count and under the same terms, with `CNCCCC12CCC(c3ccccc31)c1ccccc12` the entry was “inactive”.
For `Nc1cccc(S(=O)(=O)c2cccc(N)c2)c1`, the outcome was inactive.
Turning to `O=C(O)CCSCCC(=O)O`, the molecule was called inactive.
The same measure, in the same setting: as for `CCCCCCCCCCCCCC(=O)O`, the entry is “inactive”.
Consider `Clc1ccc(Cl)c(Cl)c1Cl`, for which the half-maximal activity concentration (AC50) was 19.8 µM (active).
`Clc1sc(Cl)c(Cl)c1Cl`: the call was inactive.
The same measure, in the same setting: as for `CCCCNC(=O)NS(=O)(=O)c1ccc(C)cc1`, the entry is “inactive”.
The same measure, in the same setting: as for `Fc1c(F)c(F)c(Br)c(F)c1F`, the entry is “inactive”.
`CC(C)c1ccc(C(C)C)cc1`: the half-maximal activity concentration (AC50) was 171 µM (active).
`CNC[C@H](O)c1cccc(O)c1`: the result was inactive.
Still for that read-out and setting: with `CC(=O)OCCC(C)CC(C)(C)C` (stereo not given) the entry was “inactive”.
The same measure, in the same setting: as for `Nc1ccc(S(=O)(=O)O)c(N)c1`, the entry is “inactive”; as for `CCCCCCOC(=O)CCCCC`, “inactive”.
For `Cc1ccc(Nc2ccc(O)c3c2C(=O)c2ccccc2C3=O)cc1`, the molecule was called inactive.
Regarding `CCCCCCCCCCCCCCCC(=O)OC[C@H](O)[C@H]1OC(=O)C(O)=C1O`, the AC50 is 3.14 µM (active).

One may read the AC50 as the concentration giving half of the maximal activity seen.
